Results reported in ChEMBL document CHEMBL2218924, “A broad activity screen in support of a chemogenomic map for kinase signalling research and drug discovery” (Biochem J, 2013).

Experiments:
[1] = molecular target: T1, Ephrin type-A receptor 3 (Homo sapiens) (UniProt P29320); conditions: at 10 µM
T1 sequence (whole entry): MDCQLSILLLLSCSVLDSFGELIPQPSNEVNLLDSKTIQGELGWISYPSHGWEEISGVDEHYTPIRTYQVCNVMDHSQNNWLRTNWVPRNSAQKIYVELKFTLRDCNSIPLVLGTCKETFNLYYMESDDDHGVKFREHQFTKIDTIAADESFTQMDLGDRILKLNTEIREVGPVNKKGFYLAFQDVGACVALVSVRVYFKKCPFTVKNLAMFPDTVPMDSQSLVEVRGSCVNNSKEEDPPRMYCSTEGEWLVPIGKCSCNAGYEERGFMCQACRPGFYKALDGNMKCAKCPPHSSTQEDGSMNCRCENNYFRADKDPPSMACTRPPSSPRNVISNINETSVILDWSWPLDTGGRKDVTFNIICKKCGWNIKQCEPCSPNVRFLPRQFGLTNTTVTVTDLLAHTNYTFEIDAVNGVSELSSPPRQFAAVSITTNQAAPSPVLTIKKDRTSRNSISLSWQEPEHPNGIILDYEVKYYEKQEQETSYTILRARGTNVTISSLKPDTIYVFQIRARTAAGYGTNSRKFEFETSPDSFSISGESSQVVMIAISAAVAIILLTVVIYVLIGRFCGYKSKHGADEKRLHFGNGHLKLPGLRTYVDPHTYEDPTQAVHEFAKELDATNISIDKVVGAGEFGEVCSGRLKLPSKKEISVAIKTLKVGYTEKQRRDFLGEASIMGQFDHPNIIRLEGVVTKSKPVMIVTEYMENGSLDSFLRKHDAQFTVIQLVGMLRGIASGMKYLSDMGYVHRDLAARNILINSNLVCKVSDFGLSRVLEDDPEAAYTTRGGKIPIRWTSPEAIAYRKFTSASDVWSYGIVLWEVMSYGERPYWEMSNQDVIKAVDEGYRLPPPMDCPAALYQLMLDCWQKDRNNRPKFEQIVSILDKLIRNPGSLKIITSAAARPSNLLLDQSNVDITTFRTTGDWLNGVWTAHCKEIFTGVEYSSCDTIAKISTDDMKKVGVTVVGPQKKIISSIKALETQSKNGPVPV

[2] = molecular target: Ephrin type-A receptor 7 (Homo sapiens) (UniProt Q15375); conditions: at 1 µM
[3] = molecular target: Ephrin type-A receptor 7 (Homo sapiens) (UniProt Q15375); conditions: at 10 µM
[4] = molecular target: T2, Ephrin type-A receptor 8 (Homo sapiens) (UniProt P29322); conditions: at 1 µM
T2 sequence (whole entry): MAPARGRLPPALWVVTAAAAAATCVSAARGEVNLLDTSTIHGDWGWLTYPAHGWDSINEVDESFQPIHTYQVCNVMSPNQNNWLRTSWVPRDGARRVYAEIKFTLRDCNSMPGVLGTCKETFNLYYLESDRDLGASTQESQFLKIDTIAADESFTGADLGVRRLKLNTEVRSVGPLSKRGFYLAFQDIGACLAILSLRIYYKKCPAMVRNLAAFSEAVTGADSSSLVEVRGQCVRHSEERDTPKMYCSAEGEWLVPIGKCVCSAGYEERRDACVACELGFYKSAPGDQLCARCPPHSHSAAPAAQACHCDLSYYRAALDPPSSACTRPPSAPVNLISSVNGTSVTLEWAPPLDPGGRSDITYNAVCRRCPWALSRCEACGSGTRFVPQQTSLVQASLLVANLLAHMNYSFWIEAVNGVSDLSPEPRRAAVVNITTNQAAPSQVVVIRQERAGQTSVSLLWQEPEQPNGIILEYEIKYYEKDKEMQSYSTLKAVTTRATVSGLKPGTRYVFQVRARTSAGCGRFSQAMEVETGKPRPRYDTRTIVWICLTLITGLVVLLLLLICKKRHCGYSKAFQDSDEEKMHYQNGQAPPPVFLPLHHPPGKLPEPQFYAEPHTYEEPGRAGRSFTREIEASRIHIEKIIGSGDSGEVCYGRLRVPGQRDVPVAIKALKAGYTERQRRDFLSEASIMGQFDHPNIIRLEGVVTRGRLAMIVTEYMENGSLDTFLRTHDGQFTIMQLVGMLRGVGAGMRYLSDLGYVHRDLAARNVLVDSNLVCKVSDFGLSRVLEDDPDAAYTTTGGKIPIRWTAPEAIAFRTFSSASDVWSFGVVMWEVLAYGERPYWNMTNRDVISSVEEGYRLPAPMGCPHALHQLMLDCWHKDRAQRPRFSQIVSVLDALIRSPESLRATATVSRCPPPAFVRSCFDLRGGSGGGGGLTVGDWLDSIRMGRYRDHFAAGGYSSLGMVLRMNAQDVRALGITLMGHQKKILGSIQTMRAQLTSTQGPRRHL

[5] = molecular target: T2, Ephrin type-A receptor 8 (Homo sapiens); conditions: at 10 µM
[6] = molecular target: T3, Ephrin type-B receptor 1 (Homo sapiens) (UniProt P54762); conditions: at 1 µM
T3 sequence (whole entry): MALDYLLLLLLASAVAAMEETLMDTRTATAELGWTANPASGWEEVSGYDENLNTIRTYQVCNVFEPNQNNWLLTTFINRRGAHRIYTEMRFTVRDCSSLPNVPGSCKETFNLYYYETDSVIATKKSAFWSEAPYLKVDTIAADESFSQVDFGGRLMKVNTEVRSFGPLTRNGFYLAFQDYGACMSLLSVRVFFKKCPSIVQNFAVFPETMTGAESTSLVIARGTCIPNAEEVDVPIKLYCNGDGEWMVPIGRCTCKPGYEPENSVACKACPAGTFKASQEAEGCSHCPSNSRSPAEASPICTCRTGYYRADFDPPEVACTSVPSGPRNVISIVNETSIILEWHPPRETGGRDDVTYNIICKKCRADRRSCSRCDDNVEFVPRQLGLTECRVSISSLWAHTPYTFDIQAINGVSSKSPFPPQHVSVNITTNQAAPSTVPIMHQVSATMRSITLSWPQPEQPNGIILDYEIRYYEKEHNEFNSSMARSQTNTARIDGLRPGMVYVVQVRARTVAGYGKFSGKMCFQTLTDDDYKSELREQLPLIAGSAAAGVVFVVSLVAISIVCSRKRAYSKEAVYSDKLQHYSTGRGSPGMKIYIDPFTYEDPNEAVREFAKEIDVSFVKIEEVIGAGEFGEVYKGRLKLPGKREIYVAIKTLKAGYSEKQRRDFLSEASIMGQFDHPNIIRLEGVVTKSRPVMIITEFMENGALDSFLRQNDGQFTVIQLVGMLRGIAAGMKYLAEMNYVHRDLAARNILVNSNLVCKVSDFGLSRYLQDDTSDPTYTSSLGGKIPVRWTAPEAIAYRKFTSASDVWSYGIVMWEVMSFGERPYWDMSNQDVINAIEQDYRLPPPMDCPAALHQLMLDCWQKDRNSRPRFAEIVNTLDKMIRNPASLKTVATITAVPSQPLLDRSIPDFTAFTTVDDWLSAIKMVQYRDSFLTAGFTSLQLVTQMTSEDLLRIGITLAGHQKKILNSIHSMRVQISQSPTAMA

[7] = molecular target: T3, Ephrin type-B receptor 1 (Homo sapiens); conditions: at 10 µM
[8] = molecular target: T4, Ephrin type-B receptor 2 (Homo sapiens) (UniProt P29323); conditions: at 10 µM
T4 sequence (whole entry): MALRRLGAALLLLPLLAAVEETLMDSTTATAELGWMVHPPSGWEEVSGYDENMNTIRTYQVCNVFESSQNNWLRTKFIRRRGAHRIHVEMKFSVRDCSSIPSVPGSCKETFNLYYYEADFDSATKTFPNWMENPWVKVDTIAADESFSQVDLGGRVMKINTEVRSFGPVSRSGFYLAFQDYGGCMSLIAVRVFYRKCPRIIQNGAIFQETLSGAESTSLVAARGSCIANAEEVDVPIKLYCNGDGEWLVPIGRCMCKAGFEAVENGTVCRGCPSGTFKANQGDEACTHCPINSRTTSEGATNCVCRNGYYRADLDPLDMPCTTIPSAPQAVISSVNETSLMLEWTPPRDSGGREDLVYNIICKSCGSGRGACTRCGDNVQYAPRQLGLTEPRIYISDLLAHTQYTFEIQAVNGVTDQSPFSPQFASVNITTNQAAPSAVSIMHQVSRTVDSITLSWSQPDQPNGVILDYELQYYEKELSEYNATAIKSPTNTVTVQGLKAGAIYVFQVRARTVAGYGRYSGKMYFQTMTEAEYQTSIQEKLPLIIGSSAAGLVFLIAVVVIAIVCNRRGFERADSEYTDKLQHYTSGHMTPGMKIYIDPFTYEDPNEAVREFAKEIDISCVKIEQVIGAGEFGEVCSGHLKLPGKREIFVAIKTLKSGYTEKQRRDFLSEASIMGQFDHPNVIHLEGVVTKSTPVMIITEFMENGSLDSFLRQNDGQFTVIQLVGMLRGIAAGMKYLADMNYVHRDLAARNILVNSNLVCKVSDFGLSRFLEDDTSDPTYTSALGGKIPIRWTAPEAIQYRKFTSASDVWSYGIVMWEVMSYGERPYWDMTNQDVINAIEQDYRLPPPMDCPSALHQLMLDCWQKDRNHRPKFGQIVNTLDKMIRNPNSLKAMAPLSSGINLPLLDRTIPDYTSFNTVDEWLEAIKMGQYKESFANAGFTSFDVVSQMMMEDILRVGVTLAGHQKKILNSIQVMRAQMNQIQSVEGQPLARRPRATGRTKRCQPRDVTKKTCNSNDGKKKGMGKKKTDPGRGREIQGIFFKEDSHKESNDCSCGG

[9] = molecular target: T5, Ephrin type-B receptor 3 (Homo sapiens) (UniProt P54753); conditions: at 1 µM
T5 sequence (whole entry): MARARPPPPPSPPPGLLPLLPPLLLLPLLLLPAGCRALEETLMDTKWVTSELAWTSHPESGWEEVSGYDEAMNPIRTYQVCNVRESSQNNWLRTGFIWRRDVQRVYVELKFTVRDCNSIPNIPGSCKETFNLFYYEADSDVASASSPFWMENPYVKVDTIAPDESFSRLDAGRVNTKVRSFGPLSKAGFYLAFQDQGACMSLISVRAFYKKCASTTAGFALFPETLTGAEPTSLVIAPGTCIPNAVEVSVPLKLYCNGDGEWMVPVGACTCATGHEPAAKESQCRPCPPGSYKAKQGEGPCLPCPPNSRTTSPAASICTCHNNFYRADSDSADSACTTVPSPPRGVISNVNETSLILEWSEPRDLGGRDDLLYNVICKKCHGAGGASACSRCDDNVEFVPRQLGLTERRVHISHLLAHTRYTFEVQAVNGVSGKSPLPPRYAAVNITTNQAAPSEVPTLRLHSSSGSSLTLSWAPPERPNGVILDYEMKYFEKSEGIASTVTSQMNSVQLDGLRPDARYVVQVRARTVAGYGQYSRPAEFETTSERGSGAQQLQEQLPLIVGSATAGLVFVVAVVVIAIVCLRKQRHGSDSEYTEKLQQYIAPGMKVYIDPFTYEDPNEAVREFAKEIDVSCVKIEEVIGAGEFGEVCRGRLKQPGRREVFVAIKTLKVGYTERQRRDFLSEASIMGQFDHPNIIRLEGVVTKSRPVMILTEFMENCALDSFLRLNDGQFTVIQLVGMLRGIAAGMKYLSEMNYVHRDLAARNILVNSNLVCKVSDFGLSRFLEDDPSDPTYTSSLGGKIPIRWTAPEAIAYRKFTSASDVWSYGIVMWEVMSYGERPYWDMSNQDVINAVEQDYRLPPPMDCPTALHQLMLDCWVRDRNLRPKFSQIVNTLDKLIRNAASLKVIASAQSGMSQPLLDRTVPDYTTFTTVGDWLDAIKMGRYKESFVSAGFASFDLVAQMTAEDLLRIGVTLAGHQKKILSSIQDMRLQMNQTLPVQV

[10] = molecular target: T5, Ephrin type-B receptor 3 (Homo sapiens); conditions: at 10 µM
[11] = molecular target: Receptor tyrosine-protein kinase erbB-4 (Homo sapiens) (UniProt Q15303); conditions: at 1 µM
[12] = molecular target: Receptor tyrosine-protein kinase erbB-4 (Homo sapiens) (UniProt Q15303); conditions: at 10 µM
[13] = molecular target: Ephrin type-A receptor 5 (Homo sapiens) (UniProt P54756); conditions: at 1 µM
[14] = molecular target: Ephrin type-A receptor 5 (Homo sapiens) (UniProt P54756); conditions: at 10 µM
[15] = molecular target: T4, Ephrin type-B receptor 2 (Homo sapiens); conditions: at 1 µM
[16] = molecular target: T6, Ephrin type-B receptor 4 (Homo sapiens) (UniProt P54760); conditions: at 1 µM
T6 sequence (whole entry): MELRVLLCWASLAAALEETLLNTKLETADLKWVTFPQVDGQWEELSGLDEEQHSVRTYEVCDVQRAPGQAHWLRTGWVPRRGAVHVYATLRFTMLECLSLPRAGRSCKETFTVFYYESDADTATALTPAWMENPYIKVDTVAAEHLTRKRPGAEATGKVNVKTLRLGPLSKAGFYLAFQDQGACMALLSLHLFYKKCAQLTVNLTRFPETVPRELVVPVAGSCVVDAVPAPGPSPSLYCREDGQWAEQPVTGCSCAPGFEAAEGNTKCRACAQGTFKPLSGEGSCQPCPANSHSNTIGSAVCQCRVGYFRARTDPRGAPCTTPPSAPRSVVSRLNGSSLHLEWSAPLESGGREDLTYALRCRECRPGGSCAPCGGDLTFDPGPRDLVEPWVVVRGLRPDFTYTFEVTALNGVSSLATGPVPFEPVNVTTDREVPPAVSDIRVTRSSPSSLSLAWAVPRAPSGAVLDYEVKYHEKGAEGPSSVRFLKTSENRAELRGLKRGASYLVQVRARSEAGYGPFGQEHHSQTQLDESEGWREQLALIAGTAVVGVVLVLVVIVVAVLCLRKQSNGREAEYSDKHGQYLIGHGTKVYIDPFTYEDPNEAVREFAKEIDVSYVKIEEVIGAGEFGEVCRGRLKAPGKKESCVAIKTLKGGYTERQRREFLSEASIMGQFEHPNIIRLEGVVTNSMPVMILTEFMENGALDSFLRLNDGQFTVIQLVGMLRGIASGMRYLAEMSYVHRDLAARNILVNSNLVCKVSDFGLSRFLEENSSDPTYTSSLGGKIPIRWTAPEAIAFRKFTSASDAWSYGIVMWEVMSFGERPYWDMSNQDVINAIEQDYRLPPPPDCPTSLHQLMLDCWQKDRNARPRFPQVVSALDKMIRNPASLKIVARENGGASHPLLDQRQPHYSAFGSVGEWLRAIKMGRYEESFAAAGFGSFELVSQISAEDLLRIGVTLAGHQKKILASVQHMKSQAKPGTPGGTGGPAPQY

[17] = molecular target: T6, Ephrin type-B receptor 4 (Homo sapiens); conditions: at 10 µM
[18] = molecular target: Focal adhesion kinase 1 (Homo sapiens) (UniProt Q05397); conditions: at 1 µM
Focal adhesion kinase 1 (Homo sapiens), sequence (Q05397 2-1052 limits assumed): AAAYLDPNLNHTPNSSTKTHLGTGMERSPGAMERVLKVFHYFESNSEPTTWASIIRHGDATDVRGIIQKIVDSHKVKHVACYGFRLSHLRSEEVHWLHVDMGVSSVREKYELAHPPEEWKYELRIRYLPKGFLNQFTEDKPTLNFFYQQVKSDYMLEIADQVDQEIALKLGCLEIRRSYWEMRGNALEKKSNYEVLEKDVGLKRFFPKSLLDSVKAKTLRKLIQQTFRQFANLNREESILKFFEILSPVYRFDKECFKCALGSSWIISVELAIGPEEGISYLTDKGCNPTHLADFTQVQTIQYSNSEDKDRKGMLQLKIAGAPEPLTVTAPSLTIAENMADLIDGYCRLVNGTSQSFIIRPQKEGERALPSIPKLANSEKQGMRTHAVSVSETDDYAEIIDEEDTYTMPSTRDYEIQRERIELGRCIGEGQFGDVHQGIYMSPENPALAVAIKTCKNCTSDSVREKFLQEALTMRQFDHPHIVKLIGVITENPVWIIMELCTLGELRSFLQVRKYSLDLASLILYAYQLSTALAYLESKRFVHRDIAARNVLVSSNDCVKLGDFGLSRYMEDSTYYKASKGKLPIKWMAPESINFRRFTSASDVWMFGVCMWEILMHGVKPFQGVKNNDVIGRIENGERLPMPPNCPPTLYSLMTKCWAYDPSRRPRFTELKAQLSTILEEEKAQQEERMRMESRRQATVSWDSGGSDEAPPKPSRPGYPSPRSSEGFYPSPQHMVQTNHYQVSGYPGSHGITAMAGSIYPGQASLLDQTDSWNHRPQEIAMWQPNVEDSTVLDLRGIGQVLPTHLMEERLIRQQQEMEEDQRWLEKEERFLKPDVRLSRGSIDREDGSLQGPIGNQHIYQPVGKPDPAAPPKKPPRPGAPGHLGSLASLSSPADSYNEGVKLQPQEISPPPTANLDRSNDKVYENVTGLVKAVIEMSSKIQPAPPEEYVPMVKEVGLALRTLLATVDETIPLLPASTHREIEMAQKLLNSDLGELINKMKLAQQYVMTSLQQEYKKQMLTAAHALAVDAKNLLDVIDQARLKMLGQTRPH

Receptor tyrosine-protein kinase erbB-4 (Homo sapiens), sequence (Q15303 whole entry): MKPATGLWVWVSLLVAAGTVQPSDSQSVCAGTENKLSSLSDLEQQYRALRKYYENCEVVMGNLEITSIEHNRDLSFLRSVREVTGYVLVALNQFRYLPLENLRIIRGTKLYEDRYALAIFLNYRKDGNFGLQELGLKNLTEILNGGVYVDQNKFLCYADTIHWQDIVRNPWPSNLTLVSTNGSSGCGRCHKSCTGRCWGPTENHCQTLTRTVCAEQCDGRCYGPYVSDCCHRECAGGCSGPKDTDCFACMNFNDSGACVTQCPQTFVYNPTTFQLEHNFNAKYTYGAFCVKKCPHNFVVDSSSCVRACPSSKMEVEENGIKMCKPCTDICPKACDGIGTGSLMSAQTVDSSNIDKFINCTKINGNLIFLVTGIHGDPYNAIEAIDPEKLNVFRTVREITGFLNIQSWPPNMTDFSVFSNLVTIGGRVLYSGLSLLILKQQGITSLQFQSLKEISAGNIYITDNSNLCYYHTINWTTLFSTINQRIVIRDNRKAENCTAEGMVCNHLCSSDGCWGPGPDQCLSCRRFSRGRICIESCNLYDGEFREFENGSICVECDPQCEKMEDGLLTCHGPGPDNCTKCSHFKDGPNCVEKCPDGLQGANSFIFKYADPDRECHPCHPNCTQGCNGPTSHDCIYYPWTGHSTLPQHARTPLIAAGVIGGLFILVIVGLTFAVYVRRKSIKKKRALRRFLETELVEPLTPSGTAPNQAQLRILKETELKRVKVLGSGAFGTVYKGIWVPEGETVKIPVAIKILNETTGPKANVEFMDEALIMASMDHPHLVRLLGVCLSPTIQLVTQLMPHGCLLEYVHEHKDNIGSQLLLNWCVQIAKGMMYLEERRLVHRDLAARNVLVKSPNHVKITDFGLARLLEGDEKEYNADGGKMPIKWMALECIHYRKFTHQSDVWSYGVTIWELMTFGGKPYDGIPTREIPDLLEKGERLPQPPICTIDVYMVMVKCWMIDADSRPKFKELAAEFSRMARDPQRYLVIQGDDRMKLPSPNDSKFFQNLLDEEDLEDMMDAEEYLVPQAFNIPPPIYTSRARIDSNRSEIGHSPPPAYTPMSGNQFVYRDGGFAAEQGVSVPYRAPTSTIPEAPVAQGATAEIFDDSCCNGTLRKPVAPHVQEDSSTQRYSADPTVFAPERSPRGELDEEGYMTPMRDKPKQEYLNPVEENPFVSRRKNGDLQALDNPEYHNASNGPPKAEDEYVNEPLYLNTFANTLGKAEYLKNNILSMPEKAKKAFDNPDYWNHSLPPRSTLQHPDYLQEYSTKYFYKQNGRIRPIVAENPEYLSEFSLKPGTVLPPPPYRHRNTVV
Ephrin type-A receptor 7 (Homo sapiens), sequence (Q15375 28-998 limits assumed): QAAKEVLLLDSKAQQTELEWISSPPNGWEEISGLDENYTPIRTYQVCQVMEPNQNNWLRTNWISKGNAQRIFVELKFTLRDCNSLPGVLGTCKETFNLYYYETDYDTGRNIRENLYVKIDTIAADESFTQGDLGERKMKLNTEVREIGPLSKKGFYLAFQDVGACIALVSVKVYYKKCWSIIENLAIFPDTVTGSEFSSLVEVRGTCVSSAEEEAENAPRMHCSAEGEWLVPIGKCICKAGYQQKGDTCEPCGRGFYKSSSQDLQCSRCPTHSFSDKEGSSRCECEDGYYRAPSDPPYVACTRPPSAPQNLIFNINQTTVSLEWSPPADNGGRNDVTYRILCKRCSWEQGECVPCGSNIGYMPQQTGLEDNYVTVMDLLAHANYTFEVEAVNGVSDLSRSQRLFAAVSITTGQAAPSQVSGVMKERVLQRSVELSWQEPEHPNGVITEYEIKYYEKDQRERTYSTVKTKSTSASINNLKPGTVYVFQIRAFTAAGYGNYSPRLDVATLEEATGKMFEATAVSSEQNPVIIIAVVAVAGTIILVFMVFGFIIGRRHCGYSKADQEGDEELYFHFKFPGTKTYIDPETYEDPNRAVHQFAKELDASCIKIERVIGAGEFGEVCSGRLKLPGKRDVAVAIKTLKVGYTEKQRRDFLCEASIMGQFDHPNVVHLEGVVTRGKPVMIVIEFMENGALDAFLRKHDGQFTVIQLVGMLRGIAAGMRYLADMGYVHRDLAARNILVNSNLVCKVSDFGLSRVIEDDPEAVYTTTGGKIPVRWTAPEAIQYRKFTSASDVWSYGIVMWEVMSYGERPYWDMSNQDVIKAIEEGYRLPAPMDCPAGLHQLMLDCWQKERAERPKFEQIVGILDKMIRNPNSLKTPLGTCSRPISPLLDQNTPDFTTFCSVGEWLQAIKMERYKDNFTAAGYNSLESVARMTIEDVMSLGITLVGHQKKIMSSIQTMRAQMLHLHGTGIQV
Ephrin type-A receptor 5 (Homo sapiens), sequence (P54756 whole entry): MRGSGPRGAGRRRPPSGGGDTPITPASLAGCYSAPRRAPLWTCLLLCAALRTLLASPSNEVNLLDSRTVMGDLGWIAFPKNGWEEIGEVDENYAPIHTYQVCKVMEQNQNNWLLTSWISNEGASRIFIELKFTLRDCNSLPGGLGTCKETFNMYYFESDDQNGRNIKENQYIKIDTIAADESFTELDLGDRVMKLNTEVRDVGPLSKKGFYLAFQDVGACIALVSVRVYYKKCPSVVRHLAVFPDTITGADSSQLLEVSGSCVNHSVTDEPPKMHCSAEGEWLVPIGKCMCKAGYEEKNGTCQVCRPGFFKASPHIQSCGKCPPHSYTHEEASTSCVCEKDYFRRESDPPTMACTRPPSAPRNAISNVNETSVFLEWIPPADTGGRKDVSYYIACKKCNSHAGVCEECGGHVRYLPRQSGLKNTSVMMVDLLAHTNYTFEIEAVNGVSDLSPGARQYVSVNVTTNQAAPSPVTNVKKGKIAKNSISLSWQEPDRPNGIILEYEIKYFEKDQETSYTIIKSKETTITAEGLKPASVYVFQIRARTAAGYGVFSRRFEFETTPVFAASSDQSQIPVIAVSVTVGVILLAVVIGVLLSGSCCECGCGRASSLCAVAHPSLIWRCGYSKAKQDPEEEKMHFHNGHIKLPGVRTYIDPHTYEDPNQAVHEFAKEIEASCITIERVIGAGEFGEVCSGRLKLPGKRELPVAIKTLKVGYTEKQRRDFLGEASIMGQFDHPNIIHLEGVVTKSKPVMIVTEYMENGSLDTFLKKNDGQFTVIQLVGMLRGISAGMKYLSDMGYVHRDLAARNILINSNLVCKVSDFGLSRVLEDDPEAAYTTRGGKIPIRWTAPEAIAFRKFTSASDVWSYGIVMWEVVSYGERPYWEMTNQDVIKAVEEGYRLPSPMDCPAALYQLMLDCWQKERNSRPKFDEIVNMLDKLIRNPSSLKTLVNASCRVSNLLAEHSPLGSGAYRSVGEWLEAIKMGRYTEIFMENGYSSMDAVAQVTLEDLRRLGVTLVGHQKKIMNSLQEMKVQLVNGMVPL

SMILES	residual activity [1] [%]	residual activity [2] [%]	residual activity [3] [%]	residual activity [4] [%]	residual activity [5] [%]	residual activity [6] [%]	residual activity [7] [%]	residual activity [8] [%]	residual activity [9]	residual activity [10] [%]	residual activity [11] [%]	residual activity [12] [%]	residual activity [13] [%]	residual activity [14] [%]	residual activity [15] [%]	residual activity [16] [%]	residual activity [17] [%]	residual activity [18] [%]
Cc1cc2ncc(-c3ccccc3)nc2cc1C	92	99	93	97	98	106	106	103	106% (inactive)	125	99	105	–	–	–	–	–	–
Cn1nc2c3c(cccc31)C(=O)c1ccccc1-2	73	95	88	94	81	94	77	109	104% (inactive)	–	93	90	110	99	108	87	83	95
